Screening data from PubChem.
RORg inh – inhibitors of mouse ROR gamma transcriptional activity | P51450 | Drosophila S2 Gal4-RORgamma UAS-luciferase reporter, 20 h | Potency, µM (series often up to 53.6 µM), inactives show at the highest dose activity change, negative = inhibition, most hits filed as inhibitors | 310,000 tested, 5.4% active; also: % is scaled to controls: 0 for no effect and ±100 for the full control effect; nearly all actives have a fitted effect of over 60% in size
Target sequence (P51450 whole entry, looked up, the tested form may be a part): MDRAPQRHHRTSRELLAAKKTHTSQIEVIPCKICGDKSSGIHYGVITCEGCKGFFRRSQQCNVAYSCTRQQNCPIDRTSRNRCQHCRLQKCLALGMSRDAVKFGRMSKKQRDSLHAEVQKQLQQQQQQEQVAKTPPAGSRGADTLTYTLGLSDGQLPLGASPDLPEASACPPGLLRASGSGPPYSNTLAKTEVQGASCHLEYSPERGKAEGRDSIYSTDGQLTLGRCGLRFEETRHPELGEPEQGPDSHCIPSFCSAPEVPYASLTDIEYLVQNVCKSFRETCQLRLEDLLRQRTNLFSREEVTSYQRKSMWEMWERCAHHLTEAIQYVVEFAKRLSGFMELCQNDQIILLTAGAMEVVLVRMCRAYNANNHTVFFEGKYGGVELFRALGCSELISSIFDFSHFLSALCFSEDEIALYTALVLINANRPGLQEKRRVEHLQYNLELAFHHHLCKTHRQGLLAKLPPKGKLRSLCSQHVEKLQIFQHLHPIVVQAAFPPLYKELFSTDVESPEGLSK
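Drosophila Schneider cells stably carrying a metallothionein-driven Gal4 DBD–ROR gamma fusion and a UAS-Photinus luciferase reporter were exposed to compound for 1 hr, then induced with copper sulfate (700 uM final) for 20 hr at ambient temperature before luminescence reading.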
S2 tox – viability counter-screen for ATXN expression inhibitors. 400,000 tested, 0.49% active. S2 cells (HEK-293 line with an ATXN2-luciferase reporter) viability, CellTiter-Fluor protease fluorescence, 24 h. Potency, µM (highest dose often 56.7 µM), most hits filed as cytotoxic; also: nearly all actives have a fitted effect of over 40% in size
TGFb inhibitor – TGF-b pathway inhibition | HepG2 CAGA-GFP TGF-b/SMAD3 reporter, GFP fluorescence, 18 h; TGF-beta stimulated, 500 pg/mL final | Potency, µM (top dose mostly 46.1 µM), for inactives: top-dose activity, negative = inhibition, most hits filed as inhibitors | 410,000 tested, 1.2% active; also: % is scaled to controls: 0 for no effect and ±100 for the full control effect; nearly all actives have a fitted effect of over 65% in size
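Cell-based qHTS in HEPG2 carrying a CAGA-GFP Smad reporter; compounds added before 500 pg/mL final TGF-beta, 18 h incubation at 37 degrees C, GFP fluorescence quantified per cell by imaging cytometry.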
ATXN2 expr inh – reduces ATXN2 reporter expression in HEK-293 cells; HEK-293 ATXN2-luciferase reporter, luminescence, 24 h; Potency, µM (highest dose often 57 µM), inactives show top-dose activity change, negative = inhibition, actives largely listed as inhibitors; 360,000 tested, 0.72% active; AID 1745845; also: % is scaled to controls: 0 for no effect and ±100 for the full control effect; nearly all actives have a fitted effect of over 55% in size
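ATXN2-luciferase reporter cells (luciferase flanked by upstream and downstream ATXN2 gene portions) were treated 24 h at 37 °C with compounds at up to 57 uM. SteadyGlo luminescence gave expression; GF-AFC fluorescence gave viability.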
VP16 counter – inhibits Gal4-VP16 luciferase reporter, ROR gamma counter-screen; Drosophila S2 Gal4-VP16 UAS-luciferase, luminescence, 20 h; AID 2546; Potency, µM (top dose mostly 53.6 µM), inactives show at the highest dose activity, negative = inhibition, actives largely listed as inhibitors; 310,000 tested, 3.5% active;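 also: Gal4-VP16 expression switched on by copper sulfate through the metallothionein promoter; % is scaled to controls: 0 for no effect and ±100 for the full control effect; nearly all actives have a fitted effect of over 50% in size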
HepG2 tox – HepG2 cytotoxicity, counter-screen for TGF-b inhibitors. AID 588856. HepG2 CAGA-GFP viability, ATP luminescence, 18 h. Potency, µM (highest dose often 46.1 µM), for the others: top-dose activity change, negative = cytotoxicity, usual class: cytotoxic. 410,000 tested, 0.76% active
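CellTiter-Glo luminescence gave cytotoxicity after 18 hours at 37 degrees C. The cells were HepG2 CAGA-GFP in 1% FBS DMEM, stimulated with 500 pg/mL TGF-beta after compound addition. %Activity was normalised to no-cell wells (complete cell-killing) and DMSO (no toxicity), and curves were fitted and classified.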
Numbers without * were called inactive; [ ] = another dose, or the depositor's remark. Hits are enriched below; roughly 6.1% of the tested compounds scored in any of these assays. Calls follow the shape of the dose curve; as a rule, active = well fitted curve in the direction sought with a large enough effect; inconclusive = small, poorly fitted or top-dose-only effect, or another doubt; inactive = no such curve, though single readings can be large; an effect the other way counts as inactive or inconclusive. Potency is read from the fitted curve at half-maximal effect.

CCOC(=O)Cn1cc(C(=O)c2ccco2)c2ccccc21 was read as RORg inh 4%, S2 tox inconclusive, TGFb inhibitor -3%, ATXN2 expr inh 32µM*, VP16 counter 3% and HepG2 tox -36%.
Screening CCN(CC)c1ccc(N=Cc2cc(Br)ccc2O)cc1 returned RORg inh 18µM*, S2 tox inactive, TGFb inhibitor inconclusive, ATXN2 expr inh inconclusive, VP16 counter inconclusive and HepG2 tox -63%.
Screening C(=N\Nc1nc(Nc2ccccc2)nc(Nc2ccccc2)n1)/c1ccncc1 returned RORg inh -34%, S2 tox inactive, TGFb inhibitor inconclusive, ATXN2 expr inh -9%, VP16 counter -22% and HepG2 tox 13µM*.
Screening COc1ccc(-c2cc3cccc(OC)c3oc2=O)cc1 returned RORg inh 10µM*, S2 tox inactive, TGFb inhibitor 0%, ATXN2 expr inh 7%, VP16 counter inconclusive and HepG2 tox -12%.
`O=C(c1ccc(CSc2nc3ccncc3n2Cc2ccccc2F)cc1)N1CCCCCC1` gave S2 tox inactive, TGFb inhibitor inconclusive, ATXN2 expr inh -14% and HepG2 tox -13%.
For Cc1cccnc1NC(=O)CNC(=O)c1sc2ccccc2c1Cl the results were S2 tox inactive, TGFb inhibitor -4%, ATXN2 expr inh 19% and HepG2 tox -7%.
O=C(NC(=S)N1CCN(c2ccc(F)cc2)CC1)c1ccccc1 was read as S2 tox inactive, TGFb inhibitor -24% and HepG2 tox -26%.
Screening Oc1ccc(-c2nc3ccc4ccccc4c3c3c2CCC3)cc1O returned RORg inh 14%, S2 tox inactive, TGFb inhibitor 0%, ATXN2 expr inh -35%, VP16 counter inconclusive and HepG2 tox 25µM*.
For Cc1cc(NNC(=O)Nc2cccc(Cl)c2)nc2c1c(C)nn2C the results were RORg inh inconclusive and VP16 counter 11µM*.
Screening Cc1cccc(NC(=S)NCc2cccs2)c1 returned RORg inh 6.3µM*, S2 tox inactive, TGFb inhibitor -5%, VP16 counter inconclusive and HepG2 tox -24%.
O=C(Nc1nnc(CSCc2ccccc2F)s1)c1cccc([N+](=O)[O-])c1 was read as RORg inh 4.5µM*, S2 tox inactive, TGFb inhibitor inconclusive, ATXN2 expr inh -22%, VP16 counter 5µM* and HepG2 tox -51%.
For COCCCn1c(=O)c2sccc2n(Cc2ccc(C)cc2)c1=O the results were RORg inh 9%, S2 tox inactive, TGFb inhibitor 1%, ATXN2 expr inh -33%, VP16 counter -10% and HepG2 tox 13µM*.
Screening CCCCNC(=O)c1cnc2c(-c3ccc(OCC)c(OCC)c3)c(C)nn2c1-c1ccccc1 returned S2 tox inactive, TGFb inhibitor -1%, ATXN2 expr inh 3% and HepG2 tox 6%.
Screening COc1ccc(OC)c(Nc2nc(=O)c3cccnc3s2)c1 returned RORg inh 4.5µM*, S2 tox inactive, TGFb inhibitor -11%, ATXN2 expr inh -4%[11.3 µM], VP16 counter 3.2µM* and HepG2 tox -7%.
Screening Cc1ccc2onc(CC(=O)N3CCN(c4ccccc4)CC3)c2c1 returned S2 tox inactive, TGFb inhibitor -16%, ATXN2 expr inh 14% and HepG2 tox -15%.
For CC(NC(=O)CSc1nc2ccccc2c(=O)[nH]1)c1ccccc1 (centres undefined) the results were RORg inh inconclusive, S2 tox inactive, TGFb inhibitor 40%, ATXN2 expr inh 14%, VP16 counter inconclusive and HepG2 tox -9%.
CCCCN(C)CCCNC(=O)Cn1ncc2c3ccccc3n(Cc3ccccc3)c2c1=O was read as S2 tox inactive, TGFb inhibitor 1%, ATXN2 expr inh -11% and HepG2 tox -20%.
`c1ccc(-c2c[nH]c3[n+]2CCCCC3)cc1` gave RORg inh 22µM*, S2 tox inactive, TGFb inhibitor -11%, ATXN2 expr inh -4%, VP16 counter inconclusive and HepG2 tox 0%.
For CSc1nc(-c2ccccc2)[nH]c(=S)c1C(C)=O the results were RORg inh 6.3µM*, S2 tox inactive, TGFb inhibitor -7%, ATXN2 expr inh 1%, VP16 counter inconclusive and HepG2 tox -8%.
`Cc1cc(C(=O)N/N=C/c2c(C)n(C)c3ccccc23)n[nH]1` gave RORg inh 6%, S2 tox inactive, TGFb inhibitor 4%, ATXN2 expr inh 1%, VP16 counter 0% and HepG2 tox 10%.
`Cc1cccc(N2CCN(C(=O)CCCOc3ccccc3)CC2)c1C` gave RORg inh 21%, S2 tox inactive, TGFb inhibitor 0%, ATXN2 expr inh 19%, VP16 counter -7% and HepG2 tox -26%.
Nc1ccc(/C=C/c2cccc3cccnc23)cc1 was read as TGFb inhibitor 11% and HepG2 tox -2%.
Screening Cc1ccc(-c2cnc(SCC(=O)N3CCCc4ccccc43)n2C)cc1 returned RORg inh 11µM*, S2 tox inactive, TGFb inhibitor inconclusive, ATXN2 expr inh 4%, VP16 counter -13% and HepG2 tox -29%.
CCCCNC(=O)c1ccc2c(c1)NC(=O)C(CS(=O)(=O)Cc1cccc(C)c1)N2 (centres undefined) was read as TGFb inhibitor inconclusive and HepG2 tox -14%.
For CCOC(=O)c1ccc(NC(=O)C2CCN(C(=O)N3CC(C)Oc4ccc(C)cc43)CC2)cc1 (centres undefined) the results were TGFb inhibitor inconclusive and HepG2 tox -68%.
Cc1ccc(Cl)cc1S(=O)(=O)N1CCC(C(=O)NC2CCN(Cc3ccccc3)CC2)CC1 was read as RORg inh inconclusive, S2 tox inactive, TGFb inhibitor -2%, ATXN2 expr inh -34%, VP16 counter 22µM* and HepG2 tox -4%.
`O=C(NCc1ccccc1Cl)c1ccc(NC(=O)N2CCSc3ccccc32)cc1` gave S2 tox inactive, TGFb inhibitor 5%, ATXN2 expr inh 5% and HepG2 tox -35%.
For CCCn1cc(S(=O)(=O)c2cc(C)ccc2C)c(=O)c2cc(F)c(N3CCCCCC3)cc21 the results were TGFb inhibitor -1% and HepG2 tox -1%.
`CC1=NN(c2ccccc2)C(=O)C1N=Nc1cccc(O)c1` (centres undefined) gave RORg inh inconclusive, S2 tox inactive, TGFb inhibitor inconclusive, ATXN2 expr inh 57%, VP16 counter inconclusive and HepG2 tox -88%.
